PubChem BioAssay
“And” between values parts separate entries of the source, which are not always exact repeats. Equal entries are not always repeated. The source made the active and inactive calls.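 Rule for the calls: active = z-score of at least 1.8 in each of two replicates, scored against plate mean and spread of sample wells; inactive = the rest.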

Experiment: galactose survival enhancers in mitochondrial complex I cybrids – cell-based, galactose medium, ATP luminescence, primary screen (AID 1645843);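 note: positive z means more ATP and so rescue of galactose-driven cybrid death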
Settings: complex I mutant cybrid cells, 72 h, hits give high values

SMILES | z-score
CO[C@@]12[C@H](COC(N)=O)C3=C(C(=O)C(C)=C(N)C3=O)N1C[C@@H]1N[C@@H]12 | -1.99 (inactive)
CN1CCN(CC(=O)N2c3ccccc3C(=O)Nc3cccnc32)CC1 | 1.01 (inactive) and 0.81 (inactive)
CCCc1cc(C(N)=S)ccn1 | 0.335 (inactive)
CC(=O)O[C@]1(C(C)=O)CC[C@H]2[C@@H]3C=C(Cl)C4=CC(=O)[C@@H]5C[C@@H]5[C@]4(C)[C@H]3CC[C@@]21C | 1.89 (inactive) and 0.36 (inactive)
COc1cc(NS(=O)(=O)c2ccc(N)cc2)nc(OC)n1 | -0.135 (inactive)
Cc1ncc([N+](=O)[O-])n1CCO | 1.04 (inactive) and 0.355 (inactive)
O=C(O)c1ccccc1Nc1cccc(C(F)(F)F)c1 | 0.44 (inactive)
CC(=O)Oc1ccccc1C(=O)O | 0.51 (inactive) and 0.115 (inactive)
CC(=O)N[C@@H](CS)C(=O)O | 0.55 (inactive)
CN1C(C(=O)Nc2ccccn2)=C(O)c2sccc2S1(=O)=O | -0.07 (inactive)
NC[C@H](O)c1ccc(O)c(O)c1 | -1.45 (inactive) and -1.61 (inactive) and -1.02 (inactive)
NCCCCCC(=O)O | 1.05 (inactive)
NS(=O)(=O)c1cc2c(cc1Cl)NC(C(Cl)Cl)NS2(=O)=O (centres undefined) | -0.19 (inactive)
CC(C)(Oc1ccc(CCNC(=O)c2ccc(Cl)cc2)cc1)C(=O)O | 0.225 (inactive) and 0.83 (inactive)
Cc1cc(C(C)(C)C)cc(C)c1CC1=NCCN1 | -0.37 (inactive) and 0.085 (inactive)
CC1(C)NC(=O)N(c2ccc([N+](=O)[O-])c(C(F)(F)F)c2)C1=O | -0.59 (inactive) and -0.55 (inactive)
COc1cc2c3cc1Oc1cc(ccc1O)C[C@@H]1c4c(cc(OC)c(O)c4Oc4ccc(cc4)C[C@@H]3N(C)CC2)CC[N+]1(C)C | 0.605 (inactive)
O=C1NCC2(CCN(CCc3ccccc3)CC2)O1 | 0.155 (inactive)
CCOC(=O)[C@H](CCc1ccccc1)N[C@@H](C)C(=O)N1CCC[C@H]1C(=O)O | 0.27 (inactive)
CC(C)NC[C@@H](O)COc1cccc2ccccc12 | 0.54 (inactive)

SMILES | z-score
CN1CCN(CCCN2c3ccccc3Sc3ccc(Cl)cc32)CC1 | -1.35 (inactive) and -1.42 (inactive)
O=C(CCCN1CCN(c2ccccn2)CC1)c1ccc(F)cc1 | -0.625 (inactive)
C[C@@](Cc1ccc(O)c(O)c1)(NN)C(=O)O | 1.23 (inactive) and -0.53 (inactive)
C[N+](C)(C)CCOC(N)=O | 0.575 (inactive) and 0.535 (inactive)
CN(C)CCC(c1ccccc1)c1ccccn1 (centres undefined) | 0.62 (inactive) and -0.17 (inactive)
C[C@](N)(Cc1ccc(O)c(O)c1)C(=O)O | -1.24 (inactive) and -0.53 (inactive) and -0.665 (inactive)
C[C@H]1c2cccc(O)c2C(O)=C2C(=O)[C@]3(O)C(O)=C(C(N)=O)C(=O)[C@@H](N(C)C)[C@@H]3[C@@H](O)[C@@H]21 | 2.63 (active) and 2.23 (active)
C[C@]12CC[C@@H]3c4ccc(O)cc4CC[C@H]3[C@@H]1C[C@@H](O)[C@@H]2O | 0.76 (inactive)
CCO/C([O-])=N/c1c[n+](N2CCOCC2)no1 | 0.905 (inactive) and 0.425 (inactive)
C[n+]1cc2c3c(ccc2c2ccc4cc5c(cc4c21)OCO5)OCO3 | -1.38 (inactive)
Nc1ccc(N=Nc2ccccc2)c(N)n1 | -0.225 (inactive)
CCN(CC)C(C)CN1c2ccccc2Sc2ccccc21 (centres undefined) | -0.44 (inactive)
CN(Cc1cc(Br)cc(Br)c1N)C1CCCCC1 | -1.71 (inactive)
Cc1ccc(S(=O)(=O)NC(=O)NN2CC3CCCC3C2)cc1 (centres undefined) | 0.595 (inactive)
COC(=O)[C@@H]1[C@H]2C[C@H]3c4[nH]c5ccccc5c4CCN3C[C@@H]2CC[C@@H]1O | 0.525 (inactive) and 0.82 (inactive)
CN(C)CCCN1c2ccccc2Sc2ccccc21 | -0.99 (inactive)
CN(C)C(=O)Oc1cccc([N+](C)(C)C)c1 | 0.53 (inactive) and 0.21 (inactive)
CC(=O)Oc1ccc(C(c2ccc(OC(C)=O)cc2)c2ccccn2)cc1 | -0.6 (inactive)
C=Cc1c(C)c2cc3[nH]c(cc4nc(cc5nc(cc1[nH]2)C(C)=C5CCC(=O)O)C(CCC(=O)O)=C4C)c(C)c3C=C | -0.23 (inactive)
